RE007 growth inh: qHTS Assay for Inhibitors of the HIV-1 protein Vpr; Potency, µM (top dose mostly 92.2 µM), inactives show at the top dose activity change, negative = less growth, most hits filed as inhibitors; 360,000 compounds, 0.21% hits; S. pombe RE007 Vpr strain, BacTiter-Glo ATP luminescence, 24 h; active = well fitted falling curve with a large enough effect; inconclusive = small, poorly fitted or top-dose-only effect; inactive = no such curve, though single readings can be large or run the other way; note: nearly all actives have a fitted effect of over 50% in size
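Fission yeast strain RE007, carrying one chromosomally integrated HIV-1 vpr copy, was seeded at OD 0.01 in PMG+AL medium with 23 nL pinned compound. After 24 h at 30 °C and 99% humidity, viability was read by BacTiter-Glo luminescence.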
Sm TGR block: qHTS Assay for the Inhibitors of Schistosoma Mansoni Peroxiredoxins. Schistosoma mansoni thioredoxin glutathione reductase (TGR), Q962Y6. purified TGR, DTNB reduction, TNB absorbance 405 nm. Potency, µM (series often up to 114 µM), inactives show top-dose activity change, negative = inhibition, most hits filed as inhibitors. 360,000 compounds, 3% hits; note: nearly all actives have a fitted effect of over 60% in size
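TGR 20 nM + NADPH 100 uM (dispensed conc.), cpd preinc 15 min RT; start with NADPH (500 uM addition) then DTNB (15 mM addition). Kinetic TNB absorbance, 405 nm filter. Four-parameter Hill fit across titration.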
Tb PYK inh: qHTS of Trypanosoma Brucei Inhibitors | Potency, µM (top dose mostly 76.8 µM), for inactives: at the top dose activity, negative = inhibition, hits mostly inhibitors | pyruvate kinase (Trypanosoma brucei), Q57TT1 | TbPYK enzyme, Kinase-Glo Plus ATP luminescence, 45 min | 410,000 compounds, 0.12% hits; note: nearly all actives have a fitted effect of over 50% in size
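In this concentration-response screen, enzyme-free wells defined baseline while DMSO plates tracked drift. Each reaction combined TbPYK, substrate, compound and 130 uM ADP for 45 min at room temperature. Kinase-Glo Plus luminescence gave the signal.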
FBPA Giardia inh: qHTS Assay for Inhibitors of Fructose-1,6-bisphosphate Aldolase from Giardia Lamblia. 290,000 compounds, 0.71% hits. AID 2451, 2010. A8B2U2. Potency, µM (highest dose often 59.6 µM), for the others: at the highest dose activity, negative = inhibition, actives largely listed as inhibitors. purified Giardia FBPA; note: nearly all actives have a fitted effect of over 55% in size
Target sequence (A8B2U2 whole entry, looked up): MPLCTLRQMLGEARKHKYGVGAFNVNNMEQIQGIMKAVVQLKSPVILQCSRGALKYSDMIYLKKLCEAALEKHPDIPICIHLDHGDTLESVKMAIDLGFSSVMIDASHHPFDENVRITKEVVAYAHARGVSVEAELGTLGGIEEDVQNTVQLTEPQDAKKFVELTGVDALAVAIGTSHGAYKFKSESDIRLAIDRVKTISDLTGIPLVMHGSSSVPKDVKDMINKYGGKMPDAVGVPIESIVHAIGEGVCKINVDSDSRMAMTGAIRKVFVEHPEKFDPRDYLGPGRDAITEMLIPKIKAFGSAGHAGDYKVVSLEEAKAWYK
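40 nM FBPA preincubated 10 min at RT with compound (up to 57.5 uM final), then substrate plus GAPDH/TPI/NAD/arsenate coupling and diaphorase/resazurin added. Fluorescence read after 20 min at RT, 525/598 nm.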
LmPK inh: qHTS Assay for Inhibitors of Leishmania Mexicana Pyruvate Kinase (LmPK); purified LmPK, Kinase-Glo ATP luminescence, 1 h; Potency, µM (series often up to 57.5 µM), for inactives: at the top dose activity change, negative = inhibition, usual class: inhibitors; AID 1721, 2009; Q27686; 290,000 compounds, 0.37% hits
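Purified LmPK (0.1 nM) with 0.5 mM PEP and 0.1 mM ADP in imidazole buffer pH 7.2 with MgCl2/KCl, 1 h at room temperature. ATP formed was read by luciferase luminescence and normalized to no-enzyme and uninhibited controls.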
Starred values were filed as active, the others as inactive; ? = inconclusive; / = not tested or not shown; [ ] = dose if it differs, or a comment. Only some compounds are listed: those with a hit (about 3.3% of all), similar ones and a draw of the others. Unless noted, calls come from the whole dose curve; as a rule, active = well fitted curve in the direction sought with a large enough effect; inconclusive = small, poorly fitted or top-dose-only effect, or another doubt; inactive = no such curve, though single readings can be large; an effect the other way counts as inactive or inconclusive. % is set by controls: 0 for no effect and ±100 for the full control effect; potency is the fitted concentration of half-maximal effect.

SMILES	RE007 growth inh	Sm TGR block	Tb PYK inh	FBPA Giardia inh	LmPK inh
C/C=C/C=C/C(=O)Nc1nccs1	-7.3%	35.5µM*	-16.4%	-8.9%	-1.0%
CSc1nnc(N2C(=O)C(O)=C(C(=O)c3ccco3)C2c2cccc(Cl)c2)s1 (stereo unspecified)	23.0%	8.91µM*	1.4%	/	1.5%
Cc1cc2c(C)cc(=O)[nH]c2cc1NC(=O)CCl	14.4%	10µM*	-12.2%	-13.0%	3.9%
O=C(c1ccco1)N1CCN(S(=O)(=O)c2ccc(Br)s2)CC1	-1.0%	11.2µM*	-26.9%	10.5%	2.8%
Cc1cccc(N(C)C(=O)CCS(=O)(=O)c2ccc3c(c2)oc(=O)n3C)c1	/	39.8µM*	1.2%	/	/
O=C1C2C3C=CC(C3=C(c3ccccc3)c3ccccc3)C2C(=O)N1CCO (stereo unspecified)	20.5%	8.0%	-8.3%	-0.7%	9.1%
COc1cccc(C(=O)NCc2ccc3[nH]c(C)cc3c2)c1	-4.0%	39.8µM*	-4.6%	?	-5.4%
CCOC(=O)/C=c1\s/c(=C(\C#N)C(N)=O)n(-c2ccccc2)c1=O	24.9%	10µM*	-7.4%	2.1%	-2.6%
OCCc1ccc(-c2ccc(Cl)cc2)o1	?	44.7µM*	-0.9%	-0.3%	-2.5%
CCOP(=O)(Cc1ccccc1)OCC	-0.4%	-1.9%	-3.3%	/	/
CN(C)CCCN(C(=O)c1ccc(Br)s1)c1nc2ccc(F)cc2s1	/	-4.3%	4.0%	/	/
CC(=O)c1ccc(N2CCN(C(=O)C3CCCN(S(=O)(=O)c4ccc(Br)s4)C3)CC2)cc1 (stereo unspecified)	/	2.8%	-8.4%	/	/
Cc1cc(C)c(C)c(C(=O)CSc2nnc(C)c(=O)[nH]2)c1C	/	0.0%	/	-25.7%	2.3%
ClC1=C(Cl)C(Cl)=C(Cl)C1=C/C=C/c1ccccc1	12.9%	50.1µM*	-1.5%	-9.7%	-6.4%
O=C(Cc1ccc(S(=O)(=O)N2CCOCC2)s1)Nc1ccc2c(c1)CCC2	-29.5%	5.5%	3.5%	-1.2%	4.3%
C=CCn1c(-c2cc(Cl)ccc2OC)n[nH]c1=S	12.9%	4.7%	?	0.2%	12.6µM*
COc1ccc(C(=O)c2ccc(C)cc2)c(OC)c1OC	?	/	-0.8%	/	/
COc1ccc(C(CCN2CCOCC2)c2c(O)cc(OC)cc2OC)cc1 (stereo unspecified)	-4.4%	-12.9%	0.1%	-21.9%	-1.3%
CNCCc1c[nH]c2ccc(O)cc12	1.8%	/	-11.8%	1.99µM*	/
COc1cc(C)c2occ(/C(C)=N\O)c2c1	?	3.1%	2.4%	-7.5%	0.4%
CN(C(=O)c1cccc(NC(=O)Cc2cccc(NC(=O)C3CCCN(C(=O)C4CCCCC4)C3)c2)c1)C1CCC1 (stereo unspecified)	22.2%	/	1.4%	/	/
Oc1cc(O)c2c(c1)O[C@H](c1ccc(O)c(O)c1)[C@H](O)C2	3.2%	?	-25.1%	-1.0%	-4.8%
C#CCOCCOCCOCCNc1nc(N2CCN(C(=O)[C@H](Cc3ccc(O)cc3)n3cc(CCO)nn3)CC2)nc(N2CCN(C(=O)[C@H](Cc3ccc(O)cc3)n3cc(CCO)nn3)CC2)n1	/	39.8µM*	/	10.5%	1.9%

Bioassay records as filed in PubChem.
